From PubChem BioAssay AID686978 (National Center for Advancing Translational Sciences (NCATS), 2013)
Among all 420,000 compounds or so, about 64,000 (15%) were called active. Another 27% or so got no clear call; they are omitted. Calls come from the whole dose curve; as a rule, active = well fitted inhibition curve with a large enough effect; inconclusive = small, poorly fitted or top-dose-only effect; inactive = flat fitted curve, though single readings scatter. Only a sample is shown. Entries that show only a call come without a potency.

Experiment: qHTS for Inhibitors of human tyrosyl-DNA phosphodiesterase 1 (TDP1): qHTS in cells in absence of CPT; note: nearly all actives have a fitted effect of over 55% in size
Conditions: DT40 Tdp1-/- hTDP1 cells, no CPT, ATP luminescence, 48 h; activity change, negative = growth inhibition: at 46.2 µM (top of the series)
How it was run: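 Stably hTDP1-transfected Tdp1-null chicken DT40 cells were treated with library compounds minus camptothecin and grown for at least 48 hr at 37 °C, after which cellular ATP was quantified by luminescence.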
Potency is the fitted concentration of half-maximal effect.

Structure (SMILES)	Potency
COC(=O)c1ccc(COc2cc([N+](=O)[O-])cc3cccnc23)cc1	inactive
CCOC(=O)c1ccc(NC(=O)CCn2c(=O)oc3ccccc32)cc1	inactive
Cc1cc(Cl)c(S(=O)(=O)NCc2cccnc2)cc1OCC(N)=O	inactive
Cc1nc2ccccc2cc1OCc1ccc(F)cc1	11.6 µM (active)
COc1cc(/C(=C/c2ccccc2)c2ccccc2)c2c(c1)oc1ccccc12	inactive
CCOC(=O)Cn1c(-c2cccnc2Cl)nc2ccccc21	inactive
CSCCC(Nc1ccc(S(=O)(=O)N2CCOCC2)cc1[N+](=O)[O-])C(=O)OCC(=O)N(C(C)C)C(C)C (stereo not given)	inactive
COc1cc(NC(=O)c2nn(-c3ccc(C)cc3)c(=O)c3c2c2ccccc2n3C)cc(OC)c1OC	inactive
COc1ccc(C(c2nnnn2C2CCCC2)N2CCN(C/C=C/c3ccccc3)CC2)cc1 (stereo not given)	16.4 µM (active)
Cc1ccc(CCNC(=O)c2ccc(CS(=O)(=O)Cc3cccc(C)c3)o2)cc1	18.4 µM (active)
C=CCNC(=O)COC(=O)CNC(=O)c1cc(Cl)cc([N+](=O)[O-])c1	inactive
Cn1c(SCc2c(F)cccc2Cl)nnc1-c1cnccn1	inactive
CCn1c(C)nc2cc(C(=O)NNS(=O)(=O)c3ccc(C)cc3C)ccc21	inactive
O=c1c(-c2ccccc2Cl)c[nH]n1-c1ccccc1	inactive
CCOc1ccc(NC(=O)CN(C)C(=O)c2cccc(S(=O)(=O)N3CCCC3)c2)cc1OCC	inactive
O=C(N[C@@H]1C/C=C\C[C@@H](CC(=O)N(CCO)Cc2ccccc2)C(=O)N[C@H](Cc2ccccc2)COC1=O)OCC1c2ccccc2-c2ccccc21	4.61 µM (active)
CCCCC(=O)Nc1nnc(S(=O)(=O)N(C)Cc2ccco2)s1	inactive
C=CCNC(=O)COc1coc(CN2CCN(Cc3ccccc3)CC2)cc1=O	inactive
CCc1nnc(NC(=O)c2cc(S(=O)(=O)N3CCCCC3)ccc2C)s1	inactive
CCc1ccc(NC(=O)c2ccc(Cn3cc([N+](=O)[O-])cn3)cc2)cc1	inactive
CC1(C)CC(=O)C2=C(C1)Nc1cc(C(=O)c3ccccc3)ccc1NC2c1ccccn1 (stereo not given)	inactive
CCCCN1C(=O)C(=O)N(CC(=O)Nc2cccc(C(C)=O)c2)C1=O	inactive

Structure (SMILES)	Potency
COc1cc(OC)c(/C=C/c2ccnc3ccccc23)c(OC)c1	8.91 µM (active)
COc1ccc(C(=O)NCc2cn3ccccc3n2)cc1	inactive
O=C(NC1=CC(=O)c2ccccc2C1=O)c1ccccc1	1.16 µM (active)
Cc1ccc(C)c(S(=O)(=O)N2CCCOC2CNC(=O)C(=O)NC2CCCCC2)c1 (stereo not given)	inactive
COc1cc(C(=O)Nn2c(O)c(C3=c4ccccc4=NC3=O)sc2=S)ccc1O	inactive
O=C(CCNC(=O)Cn1ccc2ccccc2c1=O)NCCC1=CCCCC1	inactive
CN(c1ccccn1)c1ncnc2[nH]ncc12	inactive
CCCN(CCC)S(=O)(=O)c1ccc(C(=O)N2CC3CCC(CC3)C2)cc1	23.1 µM (active)
COc1ccccc1C1/C(=C(/O)c2ccc(C)cc2)C(=O)C(=O)N1Cc1ccco1 (stereo not given)	inactive
COC(=O)c1nc(NC(=O)c2ccc(F)cc2)n[nH]1	inactive
COc1cc(C(=O)OC(C)C(=O)NCC2CCCCC2)cc(NC(=O)c2ccco2)c1OC (stereo not given)	20.6 µM (active)
CC(C)N1CCc2c(sc(NC(=O)Cc3ccccc3)c2C#N)C1	inactive
Cn1cc(S(=O)(=O)Nc2ccc(Cl)cc2Cl)c(=O)n(C)c1=O	inactive
CC(C)(C)NC(=O)CSC(=Nc1ccccc1F)NC#N	16.4 µM (active)
OCc1nc(CO)n(Cc2ccccc2)n1	inactive
CN(C)c1ccc(-n2cccc2/C=N/n2cnnc2)cc1	inactive
CC(C)CCC(=O)Nc1cc(S(=O)(=O)N2CCOCC2)ccc1N1CCCC1	inactive
Cc1nnc(NC(=O)Cn2c(=O)sc3ccccc32)s1	inactive
O=C(O)C1CC=CCC1C(=O)Nc1ccccc1C(=O)N1CCN(c2ccccc2)CC1 (stereo not given)	20.6 µM (active)
O=C(NCCOCc1ccc(Cl)cc1)c1ncn[nH]1	inactive
Cc1ccc(S(=O)(=O)NC(=O)N2CCCC(C)(C)C2)cc1	inactive
CC(=O)N1N=C(c2ccncc2)OC1(Cc1ccccc1)Cc1ccccc1	8.2 µM (active)

Structure (SMILES)	Potency
CCOn1c(SC(C)C)nc2ccccc2c1=O	inactive
COCc1cc(=O)[nH]c2cc(NC(=O)C(F)(F)F)c(C)cc12	inactive
COc1ccc([C@H]2CC(=O)C=C(/C=C/c3ccccc3)C2)cc1	inactive
O=C(Nc1ncccn1)c1cccs1	inactive
CC(C)[C@H](NC(=O)N1CCn2c1nc1ccccc12)C(=O)NCc1ccc2c(c1)OCO2	inactive
CCOCCCNC(=O)C1(O)c2cc(Br)ccc2NC(=O)N1c1ccc(C)c(C)c1 (stereo not given)	inactive
Cc1nn(C)c(C)c1S(=O)(=O)N1CCc2ccccc21	inactive
Clc1ccc2nc(-c3ccccc3)nc(C(Cl)Cl)c2c1	0.366 µM (active)
COCCNc1nc(N)c([N+](=O)[O-])c(NCCO)n1	inactive
Cc1c(Cl)cccc1NC(=O)CC1SC(=NCC2CCCO2)NC1=O (stereo not given)	inactive
COc1ccc(S(=O)(=O)N2CCCCC2)cc1Br	inactive
Cc1cccc(-n2ncc(C#N)c2-n2cccc2)c1	inactive
Cc1ccc2cccc(NC(=O)c3ccc(OC(C)C)cc3)c2n1	29.1 µM (active)
Cc1ccc(C(C[N+](=O)[O-])c2c(C)cc3ccccn23)cc1 (stereo not given)	16.4 µM (active)
Nc1nnn(CC(=O)N/N=C/c2ccc(O)cc2)n1	inactive
COc1ccc(CCNC(=O)c2cc(-c3ccc4c(c3)OCO4)on2)cc1OC	inactive
CC/C(=N\NC(=S)NC(C)C)c1ccc(OC(F)F)cc1	16.4 µM (active)
CSCCC(NC(=O)c1ccco1)C(=O)Nc1cc(C)ccn1 (stereo not given)	inactive
CCn1nnc(NC(=O)c2cc(Cl)c(OC)c(Cl)c2)n1	inactive
Cc1ccc(C(=O)NNC2=Nc3cc([N+](=O)[O-])ccc3OC2)cc1	inactive
O=C(CN1CCCCC1)Nc1ccccc1C(=O)NC1CC1	inactive
